Data reported in PubChem BioAssay (NCI).
Compounds without any hit were thinned out: in the full panel of roughly 83,000, 20% have a hit.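 Growth was measured after 48 h exposure to one concentration of compound in 96-well plates. Values under 10 count as active.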 A number with no mark means an inactive call. Active and inactive are the calls of the source.

Tests used:
Assay in all cases: NCI-60 one-dose screen, 48 h (100 = growth as untreated, 0 = no growth, -100 = all killed)
Details in all cases: 10 µM unless noted
NCI-H23 lung = test system: NCI-H23 lung
NCI-H226 lung = test system: NCI-H226 lung
NCI-H322M lung = test system: NCI-H322M lung
HOP-62 NSCLC = test system: HOP-62 NSCLC
NCI-H460 lung = test system: NCI-H460 lung
HOP-92 NSCLC = test system: HOP-92 NSCLC
NCI-H522 lung = test system: NCI-H522 lung
A549/ATCC NSCLC = test system: A549/ATCC NSCLC
786-0 renal = test system: 786-0 renal
COLO 205 colon = test system: COLO 205 colon

| Compound | growth (NCI-H23 lung) | growth (NCI-H226 lung) | growth (NCI-H322M lung) | growth (HOP-62 NSCLC) | growth (NCI-H460 lung) | growth (HOP-92 NSCLC) | growth (NCI-H522 lung) | growth (A549/ATCC NSCLC) | growth (786-0 renal) | growth (COLO 205 colon) |
| --- | --- | --- | --- | --- | --- | --- | --- | --- | --- | --- |
| C/C(=N\N=C1/SCC(=O)N1c1ccccc1)c1ccco1 | 99.4% | 124% | 89.8% | 137% | 123% | 63.3% | 75.4% | 114% | 52% | 130% |
| COc1ccc(/C=N/C2=NNC(C)(c3ccccc3O)N2C(Cc2c[nH]c3ccccc23)C(=O)O)cc1 (stereo not given) | 22.8% | 53.2% | 56.1% | 32.7% | 20.4% | 2.13% (active) | 18.9% | 42.5% | 58.3% | 8.42% (active) |
| CC(C)[C@@H]1NC(=O)[C@]2(C)CSC(=N2)c2ccnc(c2)CNC(=O)C[C@@H](/C=C/CCS)OC1=O | 12.6% | 11.8% | 4.39% (active) | 6.46% (active) | 9.2% (active) | -16.5% (active) | -18.4% (active) | -1.52% (active) | 6.38% (active) | -70.3% (active) |
| O=C1/C(=C/c2cccc3cnccc23)Cc2cc(F)ccc21 | 87.7% | 73.8% | 93.9% | 65.1% | 95.9% | 75.3% | 78.4% | 98.7% | 97.4% | 81.8% |
| O=C(NCCNc1nccc(-c2c(-c3cccc(O)c3)nc3sccn23)n1)c1ccccc1 | 82.6% | 54.5% | 101% | 119% | 42.4% | 58.6% | 72.7% | 56.3% | 66.5% | 48.5% |
| c1ccc2c(c1)Oc1cccnc1-n1nccc1-2 | 97.8% | 77.3% | 102% | 104% | 103% | 90% | 99.7% | 99.6% | 103% | 119% |
| COc1ccccc1P(c1ccccc1OC)c1ccccc1OC | 250% | 105% | 87.5% | 113% | 94.8% | 70% | 92.4% | 82.2% | 106% | 87.1% |
| COc1ccc(-c2[nH]c3ccccc3c2/C=C(\C#N)S(=O)(=O)c2ccccc2)cc1 | 17.5% | 65.2% | 61.9% | 35.5% | 3.97% (active) | 65.5% | 26.8% | 33.9% | 22.1% | -39.4% (active) |
| CCOC(=O)CSc1nnc(-c2cc3c([nH]c4ccccc43)c(-c3cccc(O)c3)n2)n1-c1ccc(C)cc1 | 97% | 100% | 95.2% | 88.3% | 103% | 48.9% | 47.1% | 98.5% | 88.7% | 95.1% |
| COc1ccc(-c2nn(-c3cccc(Cl)c3)cc2-c2cc(-c3ccc(Br)cc3)[nH]c(=O)c2C#N)cc1 | 86.8% | 84% | 83.9% | 93.8% | 48.9% | 82.1% | 74.7% | 68.2% | 102% | 104% |
| COc1ccc2c(c1)C(=O)/C(=C/c1ccc(OCC(=O)c3ccc(Cl)cc3)cc1)O2 | 97.1% | 80.7% | 102% | 121% | 106% | 50.6% | -64.2% (active) | 99.2% | 115% | 123% |
| Nc1nc(Cl)cc(NCc2ccc(CNc3cc(Cl)nc(N)n3)cc2)n1 | 75.7% | 70.8% | 102% | 48.8% | 115% | 92.9% | 49.8% | 87.2% | 101% | 103% |
| CCc1c(C)c2cc3c(c(C)c2oc1=O)OCC(=O)N3 | 63.5% | 52.4% | 60.7% | 73.5% | 43.2% | 50.7% | 58.2% | 47% | 48.2% | 83% |
| OC[C@@H](O)C(O[C@@H]1O[C@H](CO)[C@H](O)[C@H](O)[C@H]1O)[C@H](O)[C@@H](O)CO (stereo not given in full) | 98.3% | 103% | 96% | 96.7% | 108% | 82.1% | 95.7% | 110% | 106% | 110% |
| CCOc1ccc(-n2c(-c3cc(OC)c(OC)c(OC)c3)nnc2-c2ccc(OC)cc2N)cc1 | 76.4% | 80.1% | 81.3% | 78.3% | 42.3% | 73.1% | 52.6% | 54.9% | 89.5% | 51% |
| CCCCNc1cc(C(=O)O)cc(S(N)(=O)=O)c1Oc1ccccc1 | 102% | 91% | 101% | 101% | 104% | 81% | 102% | 105% | 103% | 98.6% |
| Cc1cccc(CC(=O)c2ccccc2)n1 | 94.5% | 95.8% | 87.3% | 78.4% | 95.7% | 82.2% | 80.9% | 74.2% | 94.4% | 103% |
| C=C1C(=O)O[C@H]2[C@H]1CC/C(COC(=O)c1cc(OC)c(OC)c(OC)c1)=C\CC[C@@]1(C)O[C@@H]21 | 8.29% (active) | -12.1% (active) | 52.9% | 22% | 16.1% | -59.5% (active) | -88.4% (active) | 24.7% | -90.9% (active) | -73.4% (active) |
| CN(C)c1ncc(C#Cc2c(F)cccc2F)c2ccccc12 | 89.9% | 89.4% | 88.5% | 88.1% | 84% | 40.4% | 70.7% | 86.5% | 105% | 98.7% |
| Cc1cc[n+](CCCC[n+]2ccc(C)cc2)cc1 | 96% | 99% | 97.1% | 108% | 108% | 74.3% | 120% | 104% | 95.8% | 110% |
| O=[N+]([O-])c1ccc(NS(=O)(=O)c2ccccc2)c2ccccc12 | 34.3% | 59.4% | 71.9% | 50.6% | 38.2% | 1.99% (active) | 18.2% | 57.1% | 51.5% | 59.1% |
| Nc1nccc2c1ccn2-c1ccc(NC(=O)Nc2cccc(C(F)(F)F)c2)cc1 | 90% | 81.9% | 98.2% | 94.2% | 90.8% | 57.4% | 87.2% | 91.3% | 110% | 92.1% |
| Nn1c(SCC(=O)Nc2cc(Cl)c(Cl)cc2Cl)nnc1-c1cc(F)c(Cl)cc1Cl | 103% | 138% | 105% | 91.3% | 110% | 75.8% | 90.9% | 106% | 98.4% | 106% |
| O=C(NCCNc1nccc(-c2c(-c3cccc(O)c3)nc3sccn23)n1)c1ccccc1O | 57.4% | 80.5% | 72.3% | 114% | 57% | 59.9% | 29% | 43.3% | 64.6% | 66.5% |
| O=C(COc1ccc(Cl)cc1Cl)N1N=C(c2ccc(Cl)cc2Cl)CC1(O)c1cc(F)c(Cl)cc1Cl (stereo not given) | 98.7% | 149% | 110% | 105% | 107% | 84.5% | 95% | 107% | 101% | 95.4% |
| Clc1ccc(OCc2nc(-c3ccccc3)n[nH]2)c(Cl)c1 | 97.6% | 89.9% | 101% | 86.8% | 99.3% | 90.8% | 92% | 97.1% | 108% | 90.5% |
| COc1cc2ncnc(Oc3ccc(NC(=O)Nc4ccc(CN5CCOCC5)c(C(F)(F)F)c4)c4ccccc34)c2cc1OC | 16.8% | 1.53% (active) | 19.3% | 66.8% | 25.4% | -2.3% (active) | 19.8% | 23.1% | 37.1% | 13.4% |
